Assay results reported in PubChem BioAssay (NCI).
This is part of a sample that, as a whole, favours compounds with a hit. Of some 83,000 tested, about 20% had one in any assay.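 How to read the values: 0–100, growth inhibition (40 = 60% inhibited); 0, no net growth; -100 to 0, cell death (-40 = 40% of starting cells died; -100 = all dead).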 Active and inactive are the calls of the source. How the source made its calls: active means growth percent below 10; inactive means the rest.

What was measured:
Assay in all cases: NCI-60 one-dose screen, 48 h (100 = growth as untreated, 0 = no growth, -100 = all killed)
NCI-H23 lung = conditions: 10 µM unless noted
NCI-H322M lung = conditions: 10 µM unless noted
HOP-62 NSCLC = conditions: 10 µM unless noted
NCI-H460 lung = conditions: 10 µM unless noted
HOP-92 NSCLC = conditions: 10 µM unless noted
NCI-H522 lung = conditions: 10 µM
786-0 renal = conditions: 10 µM unless noted
COLO 205 colon = conditions: 10 µM unless noted
A549/ATCC NSCLC = conditions: 10 µM unless noted

Measured: growth

N#Cc1ncc(-c2ccc(C(F)(F)F)cc2)c(NC2CCCCCC2)n1
inactive: NCI-H23 lung 29.9% | NCI-H322M lung 78.2% | HOP-62 NSCLC 43.9% | NCI-H460 lung 29.8% | 786-0 renal 37.9%
active: HOP-92 NSCLC -22.6% | NCI-H522 lung -4.74% | COLO 205 colon 7.19%

O=C1c2cccc3c([N+](=O)[O-])ccc(c23)C(=O)N1CCCCl
active: NCI-H23 lung -74.8% [100 µM] | NCI-H322M lung -96.2% [100 µM] | HOP-62 NSCLC -92.4% [100 µM] | NCI-H460 lung -34.7% [100 µM] | HOP-92 NSCLC -82.5% [100 µM] | A549/ATCC NSCLC -73.7% [100 µM] | 786-0 renal -83.8% [100 µM] | COLO 205 colon -80.4% [100 µM]

O=CNc1ccc2c(c1)Cc1cc([N+](=O)[O-])ccc1-2
inactive: NCI-H23 lung 37.9% | HOP-62 NSCLC 26.5% | NCI-H460 lung 15.8% | HOP-92 NSCLC 42.4% | A549/ATCC NSCLC 18.6% | 786-0 renal 38.1%
active: NCI-H322M lung 9.9% | COLO 205 colon 1.14%

Cc1ccc(-c2c3c(N)nc(-c4ccncc4)nc3nc3c2c(C)nn3-c2ccccc2)cc1
active: HOP-92 NSCLC -7.02%
inactive: NCI-H23 lung 56.4% | NCI-H322M lung 70.3% | HOP-62 NSCLC 15.5% | NCI-H460 lung 28.5% | A549/ATCC NSCLC 17.8% | 786-0 renal 80.8% | COLO 205 colon 18.1%

C(=C1c2ccccc2-c2ccccc21)c1ccccn1
inactive: NCI-H23 lung 79.9% | NCI-H322M lung 89.1% | HOP-62 NSCLC 71.7% | NCI-H460 lung 83.8% | HOP-92 NSCLC 73.4% | A549/ATCC NSCLC 63.7% | 786-0 renal 87.2% | COLO 205 colon 84.9%

CCN1CC2=C(Nc3nc(SC)[nH]c(=O)c3C2c2cc(OC)c(OC)c(OC)c2)/C(=C/c2cc(OC)c(OC)c(OC)c2)C1 (stereo not given)
inactive: NCI-H23 lung 99.2% | NCI-H322M lung 95.2% | HOP-62 NSCLC 104% | HOP-92 NSCLC 81.6% | NCI-H522 lung 81.2% | 786-0 renal 96.9% | COLO 205 colon 113%

OC(c1ccccc1)C(NCc1ccccc1)c1ccccc1 (stereo not given)
inactive: NCI-H23 lung 93.5% | NCI-H322M lung 97.8% | HOP-62 NSCLC 90.5% | NCI-H460 lung 100% | HOP-92 NSCLC 71.8% | A549/ATCC NSCLC 101% | 786-0 renal 87.2% | COLO 205 colon 116%

C#C[C@]1(O)CCC2C3CCc4cc(O)ccc4C3CC[C@@]21C (stereo not given in full)
inactive: NCI-H23 lung 62.4% | NCI-H322M lung 81.4% | HOP-62 NSCLC 35.4% | NCI-H460 lung 17.5% | HOP-92 NSCLC 75.3% | NCI-H522 lung 10.6% | 786-0 renal 44.3% | COLO 205 colon 41.1%

Cc1ccc(-c2csc(N)n2)cc1
inactive: NCI-H23 lung 102% | NCI-H322M lung 107% | HOP-62 NSCLC 110% | NCI-H460 lung 102% | HOP-92 NSCLC 70.7% | NCI-H522 lung 98.8% | 786-0 renal 98.3% | COLO 205 colon 115%

Cc1ccc(-c2c3c(N)c4c(nc3nc3c2c(C)nn3-c2ccccc2)CCC4)cc1
inactive: NCI-H23 lung 66.8% | NCI-H322M lung 89.1% | HOP-62 NSCLC 95.7% | HOP-92 NSCLC 77.9% | A549/ATCC NSCLC 32.9% | 786-0 renal 28%
active: NCI-H460 lung 5% | COLO 205 colon -74.4%

COc1ccc(/C=C2/SC(=Nc3c(C)nn(-c4ccccc4)c3N)NC2=O)cc1
inactive: NCI-H23 lung 38.3% | NCI-H322M lung 39.1% | HOP-62 NSCLC 53% | NCI-H460 lung 17.7% | HOP-92 NSCLC 53.7% | A549/ATCC NSCLC 32.4% | 786-0 renal 40.5% | COLO 205 colon 43.7%

CNc1nc(NC2CCCC2)nc(Sc2ccc(OC)cc2)n1
inactive: NCI-H23 lung 39.4% [100 µM] | NCI-H322M lung 68.5% [100 µM] | HOP-62 NSCLC 53.4% [100 µM] | NCI-H460 lung 10.2% [100 µM] | A549/ATCC NSCLC 20.3% [100 µM] | 786-0 renal 13% [100 µM] | COLO 205 colon 22.5% [100 µM]
active: HOP-92 NSCLC -42.7% [100 µM]

Cc1[nH]cnc1/C=C1\SC(N2CCCCC2)=NC1=O
inactive: NCI-H23 lung 101% | NCI-H322M lung 123% | HOP-62 NSCLC 105% | NCI-H460 lung 109% | HOP-92 NSCLC 100% | A549/ATCC NSCLC 96.8% | 786-0 renal 94.7% | COLO 205 colon 114%

COc1c(O)cc2c(c1CC=C(C)C)OC(=O)c1c(cc(O)c(CC=C(C)C)c1O)O2
inactive: NCI-H322M lung 77.1% | HOP-92 NSCLC 54.6% | A549/ATCC NSCLC 57.1% | 786-0 renal 19.3% | COLO 205 colon 107%
active: NCI-H23 lung -8.77% | HOP-62 NSCLC 6.39% | NCI-H460 lung 9.47%

N=C1c2nc3n(c2C(=O)c2nc4n(c21)CCCCC4)CCCCC3
inactive: NCI-H23 lung 97.3% | NCI-H322M lung 110% | HOP-62 NSCLC 122% | NCI-H460 lung 92.6% | HOP-92 NSCLC 126% | NCI-H522 lung 90.9% | 786-0 renal 120%

Cc1cc(=O)[nH]c(/C(=N/Nc2ccccc2)C(=O)c2ccc(Cl)cc2)n1
inactive: NCI-H23 lung 105% | NCI-H322M lung 107% | HOP-62 NSCLC 104% | NCI-H460 lung 109% | HOP-92 NSCLC 88.7% | A549/ATCC NSCLC 92.5% | 786-0 renal 82.2% | COLO 205 colon 106%

Oc1ccccc1/C=N/N1CCCCCC1
inactive: NCI-H23 lung 101% | NCI-H322M lung 108% | HOP-62 NSCLC 109% | NCI-H460 lung 127% | HOP-92 NSCLC 50.4% | NCI-H522 lung 104% | 786-0 renal 110% | COLO 205 colon 122%

CN(C)CCCNc1nn2c(=O)c3ccccc3nc2c2ccccc12
inactive: NCI-H23 lung 54.1% | NCI-H322M lung 61.9% | HOP-62 NSCLC 47.5% | HOP-92 NSCLC 23.3% | A549/ATCC NSCLC 24% | 786-0 renal 59% | COLO 205 colon 37.1%

O=C(Oc1cccc2ccccc12)c1ccccc1C(=O)c1ccccc1
inactive: NCI-H23 lung 93% | NCI-H322M lung 101% | HOP-62 NSCLC 101% | NCI-H460 lung 93.2% | HOP-92 NSCLC 54.5% | A549/ATCC NSCLC 88.3% | 786-0 renal 103% | COLO 205 colon 112%

COc1cc(-c2nnc(-c3nc(-c4cc(OC)c(OC)c(OC)c4)n4ccccc34)o2)ccc1N
inactive: NCI-H23 lung 67.7% | NCI-H322M lung 83.1% | HOP-62 NSCLC 89% | NCI-H460 lung 68.3% | HOP-92 NSCLC 29.2% | A549/ATCC NSCLC 28.2% | 786-0 renal 68.6% | COLO 205 colon 88.7%

Nc1ccccc1C#Cc1ccccc1C#Cc1ccc(OCCCCCCOc2ccc(C#Cc3ccccc3C#Cc3ccccc3N)cc2)cc1
inactive: NCI-H23 lung 95.3% | NCI-H322M lung 106% | HOP-62 NSCLC 93.9% | NCI-H460 lung 114% | HOP-92 NSCLC 88.8% | A549/ATCC NSCLC 106% | 786-0 renal 89.8% | COLO 205 colon 96.7%

CC(C)Sc1nc(-c2ccc(Br)cc2)c(C#N)c(N2CCCCC2)n1
inactive: NCI-H23 lung 110% | NCI-H322M lung 93.7% | HOP-62 NSCLC 115% | NCI-H460 lung 104% | HOP-92 NSCLC 105% | NCI-H522 lung 99.3% | 786-0 renal 82.7% | COLO 205 colon 135%

COc1ccc(-c2nc3sc4c(c3c(=O)[nH]2)CCCCCC4)cc1
inactive: NCI-H23 lung 80.7% | NCI-H322M lung 74.4% | HOP-62 NSCLC 36.2% | NCI-H460 lung 33.2% | HOP-92 NSCLC 73.2% | A549/ATCC NSCLC 50.3% | 786-0 renal 80.1% | COLO 205 colon 35.4%

O=[N+]([O-])c1ccc2[nH]cc(-c3c4ccccc4cc4[nH]c5ccc([N+](=O)[O-])cc5c34)c2c1
inactive: NCI-H23 lung 33.1% | NCI-H322M lung 47.3% | HOP-62 NSCLC 48.5% | HOP-92 NSCLC 44.7% | NCI-H522 lung 11.3% | COLO 205 colon 14%
active: NCI-H460 lung 4.24% | 786-0 renal 1.4%

COc1ccc(Cl)cc1Nc1nc(C(F)(F)F)ccc1C(=O)N/N=C/c1c(Cl)cccc1Cl
inactive: NCI-H23 lung 74.1% | NCI-H322M lung 44.7% | HOP-62 NSCLC 58.5% | NCI-H460 lung 41.6% | HOP-92 NSCLC 70.9% | NCI-H522 lung 39.2% | 786-0 renal 43.7% | COLO 205 colon 35.9%

O=C(Nc1nc(-c2ccc(Cl)cc2)cs1)c1cc(-c2ccc(Br)cc2)nc2ccc(Cl)cc12
active: HOP-92 NSCLC 5.28%
inactive: NCI-H23 lung 33.5% | NCI-H322M lung 92.1% | HOP-62 NSCLC 37.2% | NCI-H460 lung 108% | NCI-H522 lung 75.3% | 786-0 renal 43% | COLO 205 colon 89.1%

COc1cccc(C=Nc2cc(C(C)C)c(O)cc2C)c1O
inactive: NCI-H23 lung 95.2% | NCI-H322M lung 95.3% | HOP-62 NSCLC 95% | NCI-H460 lung 107% | HOP-92 NSCLC 82.3% | A549/ATCC NSCLC 109% | 786-0 renal 106% | COLO 205 colon 98.6%

NS(=O)(=O)c1cc2c(cc1Cl)NC=NS2(=O)=O
inactive: NCI-H23 lung 109% | NCI-H322M lung 98.5% | HOP-62 NSCLC 98.5% | HOP-92 NSCLC 106% | NCI-H522 lung 91.4% | 786-0 renal 98.9% | COLO 205 colon 110%

Cc1cnc2nc(-c3ccc(N(C)C)cc3)cn2c1
inactive: NCI-H23 lung 93.2% | NCI-H322M lung 110% | HOP-62 NSCLC 99.5% | NCI-H460 lung 114% | HOP-92 NSCLC 104% | A549/ATCC NSCLC 95.5% | 786-0 renal 91.5% | COLO 205 colon 120%

O=C1C(=O)/C(=C/c2ccccc2)CCCCCC/C1=C/c1ccccc1
inactive: NCI-H23 lung 42.3% | NCI-H322M lung 94.5% | HOP-62 NSCLC 10.3% | NCI-H460 lung 90.4% | HOP-92 NSCLC 90.3% | A549/ATCC NSCLC 86.1% | 786-0 renal 86.6% | COLO 205 colon 99.6%

O=C(Oc1ccccc1)C(Br)C(Br)c1ccccc1 (stereo not given)
inactive: NCI-H23 lung 112% | NCI-H322M lung 179% | HOP-62 NSCLC 107% | NCI-H460 lung 109% | HOP-92 NSCLC 81.6% | A549/ATCC NSCLC 91.9% | 786-0 renal 98.3% | COLO 205 colon 49.4%

CNCCCn1c2c(c3ccc(F)cc3c1=O)C(=O)c1cc(OC)cnc1-2
active: NCI-H23 lung -41.5% | NCI-H322M lung -1.98% | HOP-62 NSCLC -30% | NCI-H460 lung -37.6% | HOP-92 NSCLC -12.4% | A549/ATCC NSCLC -71.2% | 786-0 renal -38.3% | COLO 205 colon -33.1%

COc1ccc(N2CCN(CC(=O)N3CCN(c4nnc(-c5ccc(Cl)cc5)c(-c5ccc(Cl)cc5)n4)CC3)CC2)cc1
inactive: NCI-H23 lung 81.7% | NCI-H322M lung 69.3% | HOP-62 NSCLC 93.3% | NCI-H460 lung 52.4% | HOP-92 NSCLC 50.3% | 786-0 renal 60.4% | COLO 205 colon 86%
active: A549/ATCC NSCLC -8.6%
